Source: ChEMBL document CHEMBL3988442, “University of Dundee, Small-Polar-MMV Screening Library” (2021)
For part of these data: Measured potencies and affinities stand elsewhere.

Tests used:
Design in all cases: scale not given: direction of the effect not stated beside the values
[1] = molecular target: Protein translocase subunit SecA (Escherichia coli (strain K12)) (UniProt P10408); assay: Assay to Identify E. coli SecA ATPase Inhibitors; format: functional; conditions: 30 µM
[2] = molecular target: T1, Ubiquitin-activating enzyme e1, putative (Leishmania donovani (strain BPK282A1)) (UniProt E9BSI1); assay: Leishmania donovani Ubiquitin Activating Enzyme (LdE1); format: functional; conditions: 30 µM
T1 sequence (whole entry): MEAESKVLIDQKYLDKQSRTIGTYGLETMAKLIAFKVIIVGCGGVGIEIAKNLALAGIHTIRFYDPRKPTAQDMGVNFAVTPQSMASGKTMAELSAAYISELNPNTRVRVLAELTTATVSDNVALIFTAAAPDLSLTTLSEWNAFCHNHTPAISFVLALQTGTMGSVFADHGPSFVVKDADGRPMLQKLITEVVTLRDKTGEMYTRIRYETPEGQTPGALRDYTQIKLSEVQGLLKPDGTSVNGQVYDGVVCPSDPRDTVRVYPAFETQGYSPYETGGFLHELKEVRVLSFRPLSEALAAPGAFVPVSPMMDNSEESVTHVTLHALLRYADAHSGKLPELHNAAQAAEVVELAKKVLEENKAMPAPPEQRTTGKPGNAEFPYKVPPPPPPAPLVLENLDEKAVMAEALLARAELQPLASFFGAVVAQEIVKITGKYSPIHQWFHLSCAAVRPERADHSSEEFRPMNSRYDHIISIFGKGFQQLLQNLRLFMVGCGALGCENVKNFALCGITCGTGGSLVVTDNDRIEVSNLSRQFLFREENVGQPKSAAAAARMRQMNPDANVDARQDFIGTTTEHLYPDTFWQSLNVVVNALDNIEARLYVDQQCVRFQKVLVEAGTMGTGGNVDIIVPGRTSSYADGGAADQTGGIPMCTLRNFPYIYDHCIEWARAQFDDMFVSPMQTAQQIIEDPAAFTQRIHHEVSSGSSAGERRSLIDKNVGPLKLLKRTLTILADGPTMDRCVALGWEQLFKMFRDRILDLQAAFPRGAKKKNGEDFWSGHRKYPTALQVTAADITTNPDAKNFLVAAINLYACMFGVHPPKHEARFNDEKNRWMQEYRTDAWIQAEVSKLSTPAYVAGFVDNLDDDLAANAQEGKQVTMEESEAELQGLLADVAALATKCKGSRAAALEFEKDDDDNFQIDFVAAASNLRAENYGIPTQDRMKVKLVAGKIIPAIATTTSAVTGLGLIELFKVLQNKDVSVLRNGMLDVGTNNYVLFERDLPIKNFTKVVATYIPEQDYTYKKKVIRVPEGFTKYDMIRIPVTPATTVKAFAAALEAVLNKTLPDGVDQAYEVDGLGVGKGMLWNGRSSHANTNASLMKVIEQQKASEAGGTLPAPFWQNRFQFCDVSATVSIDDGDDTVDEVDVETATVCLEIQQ

[3] = molecular target: Sialic acid-binding Ig-like lectin 9 (Homo sapiens) (UniProt Q9Y336); assay: Hs-Siglec9 ALPHAscreen SOP 20170721; conditions: 10 µM
Sequence of Sialic acid-binding Ig-like lectin 9 (Homo sapiens) (Q9Y336 whole entry): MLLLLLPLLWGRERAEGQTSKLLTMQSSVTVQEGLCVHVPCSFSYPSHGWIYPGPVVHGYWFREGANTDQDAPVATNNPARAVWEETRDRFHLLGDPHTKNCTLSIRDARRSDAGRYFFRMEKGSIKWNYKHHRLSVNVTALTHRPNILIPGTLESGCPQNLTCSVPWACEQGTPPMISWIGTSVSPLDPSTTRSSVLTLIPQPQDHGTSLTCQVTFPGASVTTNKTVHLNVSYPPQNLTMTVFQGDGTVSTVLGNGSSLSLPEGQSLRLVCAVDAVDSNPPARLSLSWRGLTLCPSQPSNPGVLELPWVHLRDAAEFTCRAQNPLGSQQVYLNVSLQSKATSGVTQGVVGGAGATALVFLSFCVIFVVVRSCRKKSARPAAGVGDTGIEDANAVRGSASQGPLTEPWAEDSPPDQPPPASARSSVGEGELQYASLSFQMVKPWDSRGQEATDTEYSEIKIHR

Trypanosoma cruzi = assay: Trypanosoma cruzi phosphomannomutase and mannose-1-phosphate guanylyltransferase assay; format: functional; conditions: 10 µM
[4] = molecular target: T2, Arginase-2, mitochondrial (Homo sapiens) (UniProt P78540); assay: in vitro enzyme assay to detect the production of urea directly proportional to the activity of Arginase II; format: functional; conditions: 33.3 µM; further: in the data most compounds retested in dose-response had high values
T2 sequence (whole entry): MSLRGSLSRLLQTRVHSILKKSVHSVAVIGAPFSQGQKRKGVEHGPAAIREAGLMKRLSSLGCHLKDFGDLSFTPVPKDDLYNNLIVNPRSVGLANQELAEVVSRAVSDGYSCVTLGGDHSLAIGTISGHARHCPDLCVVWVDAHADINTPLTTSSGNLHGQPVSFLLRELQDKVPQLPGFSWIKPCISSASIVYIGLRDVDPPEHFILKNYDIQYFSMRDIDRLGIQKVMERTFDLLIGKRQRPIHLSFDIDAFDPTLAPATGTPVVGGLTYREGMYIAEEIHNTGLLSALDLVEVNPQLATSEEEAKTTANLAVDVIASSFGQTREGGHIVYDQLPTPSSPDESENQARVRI

[5] = molecular target: T3, Proteasome subunit beta (Trypanosoma cruzi) (UniProt O96673); assay: Trypanosoma cruzi proteasome chymotrypsin-like activity (TcProtChymo) assay.; further: in the data most compounds retested in dose-response had high values; format: functional; conditions: 9.37 µM
T3 sequence (whole entry): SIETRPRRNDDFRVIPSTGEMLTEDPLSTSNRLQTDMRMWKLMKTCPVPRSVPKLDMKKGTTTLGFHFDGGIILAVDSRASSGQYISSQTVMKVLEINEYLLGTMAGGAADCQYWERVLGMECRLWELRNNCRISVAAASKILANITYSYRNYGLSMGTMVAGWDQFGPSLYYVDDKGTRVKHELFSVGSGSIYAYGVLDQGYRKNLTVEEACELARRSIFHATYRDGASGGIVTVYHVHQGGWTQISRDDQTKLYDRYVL

Homo sapiens = species: Homo sapiens; assay: To identify inhibition of the IFN signalling (Jak-Stat) pathway via expression of an eGFP reporter gene under the control of an IFN-stimulated response element (ISRE) containing MxA promoter.; format: functional; conditions: 30 µM
[6] = molecular target: T4, Tyrosyl-tRNA synthetase, putative (Trypanosoma cruzi (strain CL Brener)) (UniProt Q4DSP6); assay: Trypanosoma cruzi tyrosyl tRNA synthetase (TcYRS) _High Tyrosine SOP; format: functional; conditions: 30 µM; further: in the data most compounds retested in dose-response had high values
T4 sequence (whole entry): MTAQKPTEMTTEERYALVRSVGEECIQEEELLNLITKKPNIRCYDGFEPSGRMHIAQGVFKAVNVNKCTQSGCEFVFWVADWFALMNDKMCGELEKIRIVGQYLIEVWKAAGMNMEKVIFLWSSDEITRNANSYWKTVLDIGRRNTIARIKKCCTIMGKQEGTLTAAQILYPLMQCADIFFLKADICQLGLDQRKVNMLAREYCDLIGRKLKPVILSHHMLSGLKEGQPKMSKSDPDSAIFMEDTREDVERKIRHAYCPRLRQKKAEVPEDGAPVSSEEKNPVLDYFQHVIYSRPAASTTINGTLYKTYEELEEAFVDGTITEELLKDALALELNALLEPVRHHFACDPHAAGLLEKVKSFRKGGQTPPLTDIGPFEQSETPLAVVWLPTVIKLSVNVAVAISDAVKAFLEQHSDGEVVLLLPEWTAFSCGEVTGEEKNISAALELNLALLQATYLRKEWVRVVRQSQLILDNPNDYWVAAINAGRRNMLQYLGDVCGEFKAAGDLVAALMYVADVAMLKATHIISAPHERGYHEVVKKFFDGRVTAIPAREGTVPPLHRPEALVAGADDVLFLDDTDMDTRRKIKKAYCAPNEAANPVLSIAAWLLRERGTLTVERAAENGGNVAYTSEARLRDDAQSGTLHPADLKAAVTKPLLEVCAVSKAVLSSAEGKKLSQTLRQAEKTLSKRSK

[7] = molecular target: T4, Tyrosyl-tRNA synthetase, putative (Trypanosoma cruzi (strain CL Brener)); assay: Trypanosoma cruzi tyrosyl tRNA synthetase (TcYRS) SOP; format: functional; conditions: 30 µM
[8] = molecular target: Chromo domain-containing protein 1 (Saccharomyces cerevisiae (strain ATCC 204508 / S288c) (Baker's yeast)) (UniProt P32657); assay: ScCHD-1 Enzyme Inhibition Assay; format: functional; conditions: 30 µM; further: in the data most compounds retested in dose-response had high values
Sequence of Chromo domain-containing protein 1 (Saccharomyces cerevisiae (strain ATCC 204508 / S288c) (Baker's yeast)) (P32657 whole entry, the tested form may be a part): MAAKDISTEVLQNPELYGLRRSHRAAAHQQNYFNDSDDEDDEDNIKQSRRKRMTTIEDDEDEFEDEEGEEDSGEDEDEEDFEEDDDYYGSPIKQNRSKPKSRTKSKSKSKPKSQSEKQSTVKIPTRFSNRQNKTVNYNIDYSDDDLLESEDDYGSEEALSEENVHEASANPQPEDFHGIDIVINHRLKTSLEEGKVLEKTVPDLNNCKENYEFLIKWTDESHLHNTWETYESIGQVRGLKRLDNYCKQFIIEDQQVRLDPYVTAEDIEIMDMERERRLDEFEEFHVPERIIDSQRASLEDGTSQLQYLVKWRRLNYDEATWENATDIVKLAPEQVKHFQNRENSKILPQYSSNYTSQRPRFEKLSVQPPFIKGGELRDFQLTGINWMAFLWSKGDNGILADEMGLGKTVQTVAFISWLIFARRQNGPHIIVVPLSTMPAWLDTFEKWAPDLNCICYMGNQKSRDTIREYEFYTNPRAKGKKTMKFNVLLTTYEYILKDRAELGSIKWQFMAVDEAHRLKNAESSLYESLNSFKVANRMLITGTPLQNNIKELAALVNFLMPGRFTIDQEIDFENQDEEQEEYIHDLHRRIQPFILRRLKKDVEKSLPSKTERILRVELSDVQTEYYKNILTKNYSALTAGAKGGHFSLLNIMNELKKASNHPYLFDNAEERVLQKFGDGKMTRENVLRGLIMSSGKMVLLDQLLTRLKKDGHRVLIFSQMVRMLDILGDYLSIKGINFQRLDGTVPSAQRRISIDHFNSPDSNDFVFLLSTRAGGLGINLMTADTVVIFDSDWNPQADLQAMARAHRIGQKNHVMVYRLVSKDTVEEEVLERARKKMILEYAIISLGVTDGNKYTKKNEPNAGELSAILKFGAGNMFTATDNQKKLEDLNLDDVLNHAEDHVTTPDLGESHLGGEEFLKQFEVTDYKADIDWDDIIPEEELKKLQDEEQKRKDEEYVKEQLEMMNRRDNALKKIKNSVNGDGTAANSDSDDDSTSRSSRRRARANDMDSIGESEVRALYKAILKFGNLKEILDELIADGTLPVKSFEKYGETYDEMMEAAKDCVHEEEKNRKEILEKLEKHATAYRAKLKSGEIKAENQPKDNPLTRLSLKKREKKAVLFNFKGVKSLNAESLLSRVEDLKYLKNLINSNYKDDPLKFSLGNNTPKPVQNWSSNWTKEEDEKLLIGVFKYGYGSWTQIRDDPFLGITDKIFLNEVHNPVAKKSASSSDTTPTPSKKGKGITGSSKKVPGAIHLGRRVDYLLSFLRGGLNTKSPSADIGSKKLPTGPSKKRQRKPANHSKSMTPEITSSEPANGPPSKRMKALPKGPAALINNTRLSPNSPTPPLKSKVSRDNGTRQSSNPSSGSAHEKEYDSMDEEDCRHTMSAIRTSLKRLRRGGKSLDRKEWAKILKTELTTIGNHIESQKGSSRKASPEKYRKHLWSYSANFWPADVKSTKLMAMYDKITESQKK

Sequence of Protein translocase subunit SecA (Escherichia coli (strain K12)) (P10408 whole entry): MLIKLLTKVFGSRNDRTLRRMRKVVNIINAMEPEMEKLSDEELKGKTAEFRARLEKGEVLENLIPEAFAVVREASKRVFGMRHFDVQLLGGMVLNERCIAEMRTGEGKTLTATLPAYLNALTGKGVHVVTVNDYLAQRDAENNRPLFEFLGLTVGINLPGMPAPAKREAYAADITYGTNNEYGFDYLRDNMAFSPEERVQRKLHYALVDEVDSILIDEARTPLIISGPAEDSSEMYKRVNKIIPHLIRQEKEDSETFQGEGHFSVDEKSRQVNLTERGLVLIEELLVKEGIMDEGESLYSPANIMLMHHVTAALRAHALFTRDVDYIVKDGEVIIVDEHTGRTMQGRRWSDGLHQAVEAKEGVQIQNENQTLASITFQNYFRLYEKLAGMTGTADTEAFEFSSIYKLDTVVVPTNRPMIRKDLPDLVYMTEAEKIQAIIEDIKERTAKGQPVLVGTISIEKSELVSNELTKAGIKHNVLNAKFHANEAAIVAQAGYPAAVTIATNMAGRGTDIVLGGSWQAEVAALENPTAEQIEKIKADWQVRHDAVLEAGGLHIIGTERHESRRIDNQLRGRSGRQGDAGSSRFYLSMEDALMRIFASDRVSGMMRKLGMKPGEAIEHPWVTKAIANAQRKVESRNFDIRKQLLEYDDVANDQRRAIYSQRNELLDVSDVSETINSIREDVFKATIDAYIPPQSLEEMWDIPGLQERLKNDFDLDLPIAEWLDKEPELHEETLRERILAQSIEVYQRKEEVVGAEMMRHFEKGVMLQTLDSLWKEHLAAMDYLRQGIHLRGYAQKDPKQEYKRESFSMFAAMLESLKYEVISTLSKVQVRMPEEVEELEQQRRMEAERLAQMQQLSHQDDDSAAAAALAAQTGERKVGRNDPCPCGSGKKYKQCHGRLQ

SMILES | Percent Effect [1] [%] | Percent Effect [2] [%] | Percent Effect [3] [%] | Percent Effect (Trypanosoma cruzi) [%] | Percent Effect [4] [%] | Percent Effect [5] [%] | Percent Effect (Homo sapiens) [%] | Percent Effect [6] [%] | Percent Effect [7] [%] | Percent Effect [8] [%]
COc1cccc2c1OCC(C(=O)N1CCC(N3CCOC3=O)CC1)C2 (stereo not given) | -6.75 | 13.5 | 15.6 | 4.95 | 10.8 | 9.59 | 8.78 | 9.04 | 12.2 | -5.88
Nc1nc2nc(C3CCCN(C(=O)c4cscn4)C3)ccc2s1 (stereo not given) | 0.0997 | 22.7 | -9.01 | 3.55 | -9.29 | 19.1 | 25.7 | 0 | 7.5 | -22.1
Cc1noc(C2CCN(C(=O)CCNS(C)(=O)=O)CC2)n1 | -2.97 | 10.3 | 4.81 | 3.47 | 3.69 | 5.89 | 3.03 | 4.31 | 18.1 | -0.743
Cc1nn(C)c(N(C)C)c1CNCCNS(C)(=O)=O | -1.65 | 10.3 | -0.784 | 5.54 | 5.74 | 9.3 | -6.32 | 7.18 | 20.5 | -2.87
O=C1CO[C@@H]2CN(Cc3cccs3)C[C@H]2N1CC1CC1 | -6.35 | 19.5 | -2.08 | 2.04 | 1.62 | 13.9 | -6.77 | 13.2 | 17.9 | -0.629
Cc1cnc(N2CCC3(CCN(CC4CC4)C3=O)CC2)nc1 | -0.786 | 16.9 | -3.91 | -4.13 | 3.65 | 8.84 | 17.8 | 8.7 | 12.5 | -11.4
CC(C)(C)n1ncc2c1NC(=O)CC2c1ccc(OCC(N)=O)cc1 (stereo not given) | -6.78 | 5.41 | -0.0971 | 0.097 | 1.75 | 11.8 | -6.02 | 9.04 | 14.6 | -0.195
N#Cc1ccccc1C(=O)N1C[C@H](CO)C[C@H](CN2CCCC2)C1 | -4.41 | -54 | 7.55 | 6.69 | 16.4 | 5.65 | -3.94 | 2.66 | 9.76 | -1.92
CCc1nc(CN2CCN(C(=O)C3CCCCC3)CC2)cs1 | -3.52 | 17.9 | -8.26 | 7.23 | 1.64 | 8.28 | 12 | 5.26 | 20.5 | -7.32
O=C(N1CCC(Nc2cccnn2)CC1)C1(c2ccc(F)cc2)CC1 | -2.8 | 7.79 | 9.36 | -1.68 | -2.25 | 1.4 | 10.5 | 4.9 | 9.41 | -1.2
COC(=O)COc1cccc(NS(=O)(=O)c2cc(C(=O)O)cs2)c1 | -0.923 | 17.9 | -17.3 | 4.41 | -2.87 | 17.5 | 22.9 | 1.44 | 20.5 | -7.25
CC(C)c1cc(NC(=O)CN2CCNC(=O)C2)on1 | -0.0493 | 26 | -4.98 | -0.933 | -1.43 | 11.2 | 1.34 | 7.84 | 21.2 | -9.71
O=C(CC1CCCC1)N1C[C@@H]2CCN(c3cccnc3)C[C@@H]2C1 | -3.01 | 3.9 | 3.29 | -3.94 | 2.28 | 19.3 | 35.3 | 2.9 | 0 | -2.18
Cn1cnc2c1CCN(Cc1cccc(C(N)=O)c1)C2 | -3.09 | 7.69 | 3.32 | 0.657 | 2.87 | -3.67 | 7.29 | -0.478 | 13.2 | 4.07
Cc1cccc(CN2C[C@@H]3COC[C@]3(CNC(=O)N3CCCC3)C2)n1 | -4.34 | -1.3 | 12.9 | -3.02 | -4.86 | 4.68 | 1.04 | 3.68 | 5.13 | 1.29
COc1ccc(OCCN(C)C(=O)NC(C)c2nncn2C)cc1 (stereo not given) | -4.39 | 10.7 | -0.704 | -5.02 | 5.76 | 15.3 | 17.3 | 3.68 | 12.8 | -6.11
CNC(=O)[C@@H]1C[C@H]2CN(Cc3ccco3)C[C@H]2N1C | -3.02 | -27.3 | -0.86 | -3.19 | 4.11 | 16.7 | -13.8 | 9.66 | 12.5 | -2.19
O=C(Cc1n[nH]c2ccccc12)N1CCC(Nc2cccnn2)CC1 | -6.35 | 10.4 | 4.16 | 3.36 | -7.58 | 13.2 | -4.05 | 5.88 | 11.8 | -9.11
O=C(NCC1CC1)C1=NOC2(CCN(S(=O)(=O)c3cccs3)C2)C1 (stereo not given) | -2.62 | -3.9 | 6.57 | -1.85 | -3.64 | 3.79 | -1.32 | -0.526 | -2.56 | 0.639
Cc1nc(C(=O)N2CCC(Cc3cnc4[nH]ccc4c3)C2)co1 (stereo not given) | -3.17 | 6.67 | -5.86 | -1.97 | -4.87 | 10.5 | 26.2 | -2.12 | -2.5 | -18.2
CN(C)c1ccc(C(=O)N2CCN(Cc3cscn3)CC2)cc1F | 0.885 | 13 | 8.14 | 1.31 | 3.07 | 9.12 | -8.07 | -10.8 | 23.5 | -2.52
